From PubChem
This is a sample that favours compounds with a hit; in the whole collection about 19% have one here.
HT1080 IDH1KD tx: HT-1080 IDH1 knockdown cell toxicity (counter line). Potency, µM (top dose mostly 46.1 µM), for the others: at the highest dose activity, negative = toxicity, actives largely listed as cytotoxic. HT-1080 IDH1 knockdown viability, ATP luminescence, 48 h. hit rate 2% among 360,000;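 note: potency is the fitted concentration of half-maximal effect; 0% = DMSO wells and -100% = cell-free medium wells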
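Luminescent ATP read-out (CellTiter-Glo, 10 min at room temperature) after 48 h compound exposure at 37 °C gave viability of IDH1-knockdown HT-1080 cells. Activity was normalised to DMSO and cell-free wells, then fitted as concentration-response curves.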
TDP1 cell noCPT: qHTS for Inhibitors of human tyrosyl-DNA phosphodiesterase 1 (TDP1): qHTS in cells in absence of CPT; hit rate 15% among 420,000; Potency, µM (doses to about 46.2 µM), inactives show at the top dose activity change, negative = growth inhibition, hits mostly inhibitors; DT40 Tdp1-/- hTDP1 cells, no CPT, ATP luminescence, 48 h; note: potency is the fitted concentration of half-maximal effect; nearly all actives have a fitted effect of over 55% in size
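Growth of hTDP1-complemented DT40 Tdp1-knockout cells is measured by ATP luminescence after at least 48 hr compound exposure at 37 °C, with DMSO substituting for the 20 nM CPT used in the parallel screen.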
TDP1 cell CPT: DT40-hTDP1 cell growth loss with CPT; chicken DT40 Tdp1-/-;hTDP1 cells + 20 nM CPT, ATP luminescence, 48 h; Potency, µM (series often up to 46.2 µM), without a hit: at the top dose activity change, negative = growth inhibition, usual class: inhibitors; hit rate 12% among 420,000; AID 686979; note: potency is the fitted concentration of half-maximal effect; nearly all actives have a fitted effect of over 55% in size
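Chicken DT40 Tdp1-/- cells complemented with human TDP1, 400 cells/well, exposed to compounds plus 20 nM camptothecin for at least 48 h at 37 C; viability read as ATP content by CellTiter-Glo luminescence.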
HT1080-NT tox: kills 2HG-producing HT-1080-NT fibrosarcoma cells | hit rate 1.6% among 360,000 | Potency, µM (titrated, usually from 46.1 µM), for inactives: at the highest dose activity, negative = less viability, actives largely listed as cytotoxic | HT-1080-NT fibrosarcoma viability, CellTiter-Glo ATP luminescence, 48 h | AID 686970;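 note: NT is the 2HG producing partner of a matched IDH1 knockdown line; potency is the fitted concentration of half-maximal effect; 0% = DMSO-treated cells and -100% = media-only wells without cells; nearly all actives have a fitted effect of over 55% in size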
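Luminescent CellTiter-Glo readout after 48 hours of compound exposure at 37 degrees C defined viability of HT-1080-NT cells. Activity was normalized to DMSO wells and cell-free media wells; concentration-response curves were fitted and assigned curve classes.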
IL-1B inflam inh: inhibitors of inflammasome signaling (IL-1 beta secretion). THP-1 LPS/ATP IL-1B secretion, AlphaLISA, 16 h; hits give low values. activity change, % at 57.5 µM. hit rate 4.7% among 360,000; in the data active = activity change below about -50%; inconclusive = mostly about -30% to -49%
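Secreted IL-1B measured by AlphaLISA bead assay after 16 h compound exposure of THP-1 cells; compounds (final up to 57.5 uM) added 1 h before LPS (250 ng/mL) and ATP (1.25 mM) stimulation; lower signal means less secretion.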
Active calls of the source: *; ? = inconclusive; . = not tested or not shown; ! = a repeat was not active; [ ] = remark or other dose. Unless noted, calls come from the whole dose curve; as a rule, active = well fitted curve in the direction sought with a large enough effect; inconclusive = small, poorly fitted or top-dose-only effect, or another doubt; inactive = no such curve, though single readings can be large; an effect the other way counts as inactive or inconclusive. Unless noted, % is set by controls: 0 for no effect and ±100 for the full control effect.

SMILES	HT1080 IDH1KD tx	TDP1 cell noCPT	TDP1 cell CPT	HT1080-NT tox	IL-1B inflam inh
Cc1cc(NC(=O)Nc2ccc(F)cc2)no1	1%	-14%	-3%	7%	-8
COc1ccc(C(=O)NC(C)c2nnc(SCC(=O)NC3CCCC3)n2C)cc1 (configuration not stated)	12%	-8%	-9%	12%	7
CCOc1c(Cl)cc(CNc2ccc3[nH]c(=O)[nH]c3c2)cc1OC	.	?	23µM*	.	.
CCn1c(=O)sc2cc(NS(=O)(=O)c3ccc(F)c(C)c3)ccc21	.	10µM*	10µM*	.	.
O=C(CNC(=O)c1ccc(Br)o1)NC12CC3CC(CC(C3)C1)C2	8%	3%	7%	0%	14
C=CC[C@@H](CC(=O)N(CCO)Cc1ccccc1)C(=O)N[C@H](COC(=O)[C@@H](CC=C)CC(=O)OC(C)(C)C)C(C)(C)C	-18%	?	?	-4%	-58*
CCOc1ccc(CNC(=O)C2CCCN(c3nc4c(C)cc(C)cc4s3)C2)cc1 (configuration not stated)	.	?	18µM*	.	.
NC(=O)c1ccsc1NC(=O)c1nc(-c2ccccc2)n(-c2ccccc2)n1	-16%	?	?	-6%	-52*
CN(c1ccccc1C(=O)N1CCN(c2cccc(Cl)c2)CC1)S(C)(=O)=O	1%	-26%	-25%	1%	9
Cc1ccc(S(=O)(=O)N(C)CC(=O)NCC(=O)Nc2ccc(F)c(F)c2F)cc1	-8%	?	-19%	-4%	4
Cc1ccc(NC(=O)CN2C(=O)COc3ccc(S(=O)(=O)N4CCCCCC4)cc32)cc1Cl	.	15µM*	21µM*	.	.
CCN(CC(=O)Nc1ccc(NC(C)=O)cc1)C(=O)COc1ccc(C(=O)c2ccccc2)cc1	-15%	-21%	3%	0%	-3
O=C(NC(Nc1ncc(S(=O)(=O)c2ccc([N+](=O)[O-])cc2)s1)(C(F)(F)F)C(F)(F)F)c1ccc(Cl)cc1	?	15µM*	?	3.3µM*	-76*
CCN(C(=O)COc1ccc(F)cc1Br)c1c(N)n(Cc2ccccc2)c(=O)[nH]c1=O	5%	9%	-3%	9%	10
COc1cc(CNC(C)C)ccc1OCC(=O)Nc1cccc2ccccc12	-12%	18µM*	26µM*	-8%	-20
Cc1ccc(N)cc1O	-28%	6.9µM*!	7.7µM*!	3%	55
COc1cc(CN2CCN(C(=O)c3cccc4ccccc34)CC2)cc(OC)c1O	-25%	1%	-6%	?	0
Cc1cc(N2CCN(C)CC2)nc2ccc(NC(=S)N3CCN(c4ccc(F)cc4)CC3)cc12	?	10µM*	?	?	212
COc1ccc(CNC(=O)CN(c2ccc(C)cc2)S(=O)(=O)c2c(C)n[nH]c2C)cc1	.	?	-11%	.	.
COc1ccccc1NC(=O)CSc1ncc2c(n1)-c1cc(Cl)ccc1N(C)S2(=O)=O	.	10µM*	7.3µM*	.	.
C=C1C(=O)O[C@@H]2[C@H]3O[C@]3(C)CCC=C(C)CC[C@@H]12	.	2.1µM*	3µM*	.	.
COc1nc(Nc2ccc([N+](=O)[O-])cc2)nc(NC2CCCCC2)n1	?	?	?	-21%	-78*
CC1CCC(NC(=O)Cn2c3c(c(-c4ccccc4Cl)cc2=O)CCC3)CC1 (configuration not stated)	-8%	13µM*	16µM*	-3%	-16
CC(C)Oc1ccc(C(=O)NCC(c2ccc(N(C)C)cc2)N2CCc3ccccc32)cc1 (configuration not stated)	.	21µM*	9.2µM*	.	.
CCOc1ccccc1CNc1nc2nc(C)c(CC(=O)OC)c(=O)n2[nH]1	.	-13%	0%	.	.
CCCCC(C(=O)O)C(C)CC(=O)Nc1nccs1 (configuration not stated)	-9%	-5%	-12%	1%	5
O=S(=O)(c1ccc2nc(N3CCN(c4ccccc4F)CC3)ccc2c1)N1CCCCC1	-4%	?	-28%	1%	5
COc1ccc(C(=O)NCc2ccc3c(c2)CCN3C(C)=O)cc1OC	.	-13%	14%	.	.
CCNc1ncc2nc(-c3cn(C)c4ccccc34)c(=O)n(C[C@H]3CCCO3)c2n1	.	-3%	5%	.	.
Cc1sc(NC(=O)c2ccc(OCC(C)C)cc2)c(C(N)=O)c1-c1ccc(Cl)cc1Cl	-1%	7.3µM*	9.2µM*	-5%	-17
